Measurements as given in PubChem BioAssay.
Several values for one entry are separate records, joined by “and”; a condition that tells them apart may be missing. Equal values may be shown once. Activity calls are given as the source filed them. Unless noted, no stated cut-off is given here; in the data, active means parasite load remaining mostly below about 12% (no sharp cut-off); inactive means mostly above about 10%.

How the values were obtained:
[1] = liver-stage malaria parasite growth inhibition, primary screen, cell-based, HepG2, luciferase luminescence, HepG2 viability (AID 624349);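 further: 100% = mean of DMSO negative control wells on the same plate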; settings: P. berghei liver stage in HepG2, luciferase luminescence, concentration not given here; parasite load remaining: stronger effect = lower value; viability: measured here: HepG2 viability without parasites
[2] = stimulators of nuclear beta-catenin in C2C12, primary screen, imaging, WNT3A-conditioned medium, mouse C2C12, NPC library (AID 1117326; in the data active means nuclear beta-catenin stimulation mostly above about 4.2%, no sharp cut-off; inactive means mostly below about 10%); settings: stronger effect = higher value
[3] = stimulators of insulin release from INS-1E, primary screen, cell-based, 5 mM glucose, NPC library (AID 1117329;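 active means compound raises insulin release from rat beta cells at 5 mM glucose, no numeric limit stated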); settings: rat INS-1E insulin secretion, at 10 µM, stronger effect = higher value
[4] = growth inhibition of GSK3B-pretreated HCT116 cells – cell-based, CellTiter-Glo, 0.2 to 20 µM (AID 1117336;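 active means compounds lowering colon cancer cell viability after pretreatment blocking the GSK3B kinase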); settings: HCT116 viability after GSK3B inhibitor, at 20 µM, stronger effect = higher value
[5] = inhibition of endothelial tube formation, primary screen, imaging, VEGF stimulated, CD31 staining, tube area, NPC library (AID 1117340;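 active means compound that reduces growth-factor-driven endothelial tube area in a mixed cell culture, no cutoff stated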); settings: VEGF-stimulated ADSC/ECFC co-culture, at 10 µM, stronger effect = higher value
[6] = glucagon-like peptide 1 release enhancers, primary assay, NCI-H716 cell line, NPC library (AID 1117341;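 active means compound raises GLP1 secretion from the human gut endocrine cells, with no numeric limit stated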); settings: NCI-H716 cells, at 10 µM, stronger effect = higher value
[7] = HCT116 colon cancer cell growth inhibition, primary screen, CellTiter-Glo luminescence, NPC library (AID 1117342;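 active means compounds that lower survival of HCT116 colon cancer cells in the luminescence readout, no numeric limit stated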); settings: at 20 µM (top of the series)
[8] = CellTiter-Glo luminescent readout of SW480 viability loss, NPC library primary (AID 1117343;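 active means compounds that lower viability of the colon cancer cells in the luminescence readout, with no numeric limit stated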); settings: CellTiter-Glo luminescence; at 20 µM (top of the series)
[9] = decreased DLD-1 cellular survival, CellTiter-Glo luminescent readout, NPC compound collection, primary HTS (AID 1117346;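 active means compounds that lower survival of DLD-1 colon cancer cells in the luminescence readout, no cutoff given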); settings: DLD-1 viability, CellTiter-Glo luminescence; at 20 µM (top of the series)
[10] = target: 6-phosphogluconate dehydrogenase, decarboxylating (Homo sapiens) (UniProt P52209); experiment: 6PGD enzyme inhibitors, primary screen, biochemical, human, recombinant enzyme, NADPH absorbance (AID 1159550;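 active means at least 20% inhibition of 6-phosphogluconate dehydrogenase activity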); settings: recombinant 6PGD, NADPH absorbance 341 nm; at 10 µM; stronger effect = higher value
[11] = test system: Hepatitis C virus NS3 helicase; experiment: HCV NS3 helicase inhibitors, primary screen, biochemical, fluorescence polarization, LOPAC1280 library (AID 687035; in the data active means inhibition above about 37%); settings: Purified HCV NS3 helicase, Cy5-dT15 ssDNA binding fluorescence polarization; stronger effect = higher value; concentration not given here
[12] = Cy5 fluorescence quenching or enhancement artefacts, artefact control for HCV NS3 helicase inhibitor project, biochemical, LOPAC1280 (AID 687037; call rule not given here); settings: Cy5-DNA-NS3h complex fluorescence interference counterscreen

Sequence of 6-phosphogluconate dehydrogenase, decarboxylating (Homo sapiens) (P52209 whole entry, looked up): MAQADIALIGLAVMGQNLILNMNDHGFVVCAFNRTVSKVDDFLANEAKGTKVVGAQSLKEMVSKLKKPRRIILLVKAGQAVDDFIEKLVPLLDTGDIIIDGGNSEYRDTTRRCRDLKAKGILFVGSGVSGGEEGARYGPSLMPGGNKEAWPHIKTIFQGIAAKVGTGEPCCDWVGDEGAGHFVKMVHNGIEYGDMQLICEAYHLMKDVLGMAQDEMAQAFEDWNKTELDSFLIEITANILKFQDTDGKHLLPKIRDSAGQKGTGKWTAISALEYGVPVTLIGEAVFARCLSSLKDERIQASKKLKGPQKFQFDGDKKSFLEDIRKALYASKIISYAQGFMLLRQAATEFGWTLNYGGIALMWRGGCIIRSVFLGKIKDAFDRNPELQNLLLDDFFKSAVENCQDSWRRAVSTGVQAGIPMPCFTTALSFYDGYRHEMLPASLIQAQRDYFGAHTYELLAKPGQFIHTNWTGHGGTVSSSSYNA

Compound | parasite load remaining [1] | viability [1] | nuclear beta-catenin stimulation ([2]; at 10 µM) | nuclear beta-catenin stimulation ([2]; stimulation, at 2 µM) [%] | insulin secretion stimulation [3] | viability decrease [4] | tube area decrease [5] | GLP1 secretion stimulation [6] | inhibition of viability [7] | viability decrease (inhibition) [8] | viability decrease (inhibition) [9] | inhibition [10] | inhibition [11] | fluorescence ratio (interference) [12]
CC(=O)N(O)CCCCCNC(=O)CCC(=O)N(O)CCCCCNC(=O)CCC(=O)N(O)CCCCCN | 87.4% (inactive) and 82.1% (inactive) and 111% (inactive) | 104% and 70.2% and 87.4% | -0.3% (inactive) | -1.8 | 1.8% (inactive) | 56.1% (active) | 83% (active) | -3.6% (inactive) | 75.7% (active) | 21% (inactive) | 31.5% (inactive) | -4.7% (inactive) |  | 
CN1CCC(OC(c2ccccc2)c2ccccc2)CC1 | 97.1% (inactive) and 89.2% (inactive) and 61.4% (inactive) | 96.1% and 75.8% and 94.2% | 0.7% (inactive) | 1.6 | 6.2% (inactive) | -31.3% (inactive) | 13.8% (inactive) | 4.2% (inactive) | 35.4% (inactive) | 37.7% (inactive) | -6.7% (inactive) | 10.6% (inactive) |  | 
CCOC(=O)n1ccn(C)c1=S | 106% (inactive) and 140% (inactive) and 85.8% (inactive) | 108% and 84.5% and 77.4% | 0.6% (inactive) | -0.4 | 0.6% (inactive) | -40.3% (inactive) | 10.6% (inactive) | 0.3% (inactive) | -5.63% (inactive) | 6.5% (inactive) | 5.3% (inactive) | 2.95% (inactive) |  | 
CC(C(=O)O)c1ccc(C(=O)c2cccs2)cc1 (centres undefined) | 81.3% (inactive) and 117% (inactive) and 42.2% (inactive) | 105% and 68.4% and 94.1% | -2.4% (inactive) | -0.7 | 1.8% (inactive) | -5.4% (inactive) | -3.5% (inactive) | -3.9% (inactive) | 0.8% (inactive) | -1.2% (inactive) | 0% (inactive) | -2.86% (inactive) |  | 
O=C(O)c1cc(O)c(O)c(O)c1 | 50.3% (inactive) | 100% | 1% (inactive) | -0.2 | -0.6% (inactive) | 44.8% (inactive) | -2.4% (inactive) | 5.1% (inactive) | 1.3% (inactive) | 36.1% (inactive) | 39.5% (inactive) | 3.08% (inactive) |  | 
O=C(CCCCC(=O)Nc1c(I)cc(I)c(C(=O)O)c1I)Nc1c(I)cc(I)c(C(=O)O)c1I | 81.3% (inactive) | 93.2% | 1.1% (inactive) | 3.3 | -1.2% (inactive) | -15.2% (inactive) | 5.5% (inactive) | -3.5% (inactive) | -1.4% (inactive) | 7.4% (inactive) | -2.6% (inactive) | 15.2% (inactive) |  | 
CC1CC(OC(=O)C(O)c2ccccc2)CC(C)(C)N1C (centres undefined) | 101% (inactive) | 101% | -1.4% (inactive) | -0.1 | 2.7% (inactive) | 3.6% (inactive) | 10.4% (inactive) | 2.1% (inactive) | 9.83% (inactive) | 17.1% (inactive) | 0.1% (inactive) | -25.4% (inactive) |  | 
C/C=C(/C(=C/C)c1ccc(O)cc1)c1ccc(O)cc1 | 99.8% (inactive) and 85.1% (inactive) and 15.2% (inactive) | 93.2% and 76.6% and 68.2% | 20.4% (inactive) | 2.2 | -1.9% (inactive) | 101% (active) | 49.5% (active) | 34.7% (active) | 101% (active) | 123% (active) | 102% (active) | 15.9% (inactive) |  | 
CCOC(N)=O | 148% (inactive) and 51.2% (inactive) | 85% and 96.6% | 2.6% (inactive) | 7.1 | 0.8% (inactive) | -12.6% (inactive) | 14.2% (inactive) | -2.3% (inactive) | 3.77% (inactive) | 5.1% (inactive) | -11.6% (inactive) | -22.6% (inactive) |  | 
C[C@]12CC[C@@H]3c4ccc(O)cc4CC[C@H]3[C@@H]1C[C@@H](O)[C@@H]2O | 68.5% (inactive) and 32.3% (inactive) | 70% and 67.5% | 4.3% (inactive) | 3 | 2% (inactive) | 11.1% (inactive) | -3.9% (inactive) | 12.5% (inactive) | 4.67% (inactive) | 25.1% (inactive) | -13.7% (inactive) | -14.5% (inactive) |  | 
O=C(O)CCNC(=O)c1ccccc1 | 140% (inactive) | 88.4% | 3.5% (inactive) | 0.2 | -1% (inactive) | 6.3% (inactive) | -2% (inactive) | -0.3% (inactive) | -7.2% (inactive) | -1.3% (inactive) | 6.4% (inactive) | 2.23% (inactive) |  | 
O=c1[nH]c(=O)n([C@H]2C[C@H](O)[C@@H](CO)O2)cc1F | 13.4% (inactive) | 75% | 21% (inactive) | 21.6 | -1.2% (inactive) | 94.2% (active) | 87.8% (active) | 2.8% (inactive) | 102% (active) | 93.2% (active) | 69.5% (active) | -7.05% (inactive) |  | 
CC(=O)Nc1ccc(S(=O)(=O)Nc2ccc([N+](=O)[O-])cc2)cc1 | 152% (inactive) and 62.3% (inactive) | 92.2% and 117% | 1.1% (inactive) | 1.4 | -0.2% (inactive) | 9.9% (inactive) | 18.2% (inactive) | 3.6% (inactive) | -1.57% (inactive) | 11.5% (inactive) | -3.8% (inactive) | 0.544% (inactive) |  | 
CCCCCCCCCCCCCCCCOP(=O)([O-])OCC[N+](C)(C)C | 146% (inactive) and 43% (inactive) | 78.6% and 106% | -0.6% (inactive) | 1.9 | 0% (inactive) | 100% (active) | 12.2% (inactive) | 2.7% (inactive) | 100% (active) | 120% (active) | 103% (active) | 17% (inactive) |  | 
O=C1c2cccc(O)c2C(=O)c2c(O)cccc21 | 32.6% (inactive) | 96.2% | -0.6% (inactive) | 8.2 | -2.2% (inactive) | 21.4% (inactive) | 6% (inactive) | 0% (inactive) | 21.9% (inactive) | 52.4% (active) | 9.7% (inactive) | -6.73% (inactive) |  | 
C[C@H]1O[C@@H](n2cc(F)c(=O)[nH]c2=O)[C@H](O)[C@@H]1O | 43.4% (inactive) | 83% | 1.3% (inactive) | 0.4 | -1.2% (inactive) | 29.5% (inactive) | 22.2% (inactive) | -2.6% (inactive) | 59.6% (active) | 20.6% (inactive) | 8.35% (inactive) | -6.33% (inactive) | -1% (inactive) | 1 (inactive)
CC(=O)OC(C)C[N+](C)(C)C (centres undefined) | 94% (inactive) and 73.8% (inactive) and 58% (inactive) | 94.5% and 73.8% and 92.8% | 1.5% (inactive) | 3.2 | -0.3% (inactive) | -1.9% (inactive) | 4.4% (inactive) | 5.7% (active) | -6.13% (inactive) | -21.3% (inactive) | -8.2% (inactive) | 19.2% (inactive) | -2% (inactive) | 0.9 (inactive)
CC(=O)OCC1=C(C(=O)O)N2C(=O)[C@@H](NC(=O)Cc3cccs3)[C@H]2SC1 | 98.3% (inactive) and 75.9% (inactive) and 62% (inactive) | 104% and 75.3% and 99.8% | 2.4% (inactive) | 4.2 | 3.6% (inactive) | 33.1% (inactive) | -3.9% (inactive) | 2.4% (inactive) | 2.9% (inactive) | -15.1% (inactive) | -1% (inactive) | 4.29% (inactive) | 0% (inactive) | 1 (inactive)
CCCCCN(CCCCC)C(=O)C(CCC(=O)O)NC(=O)c1ccc(Cl)c(Cl)c1 (centres undefined) | 72.3% (inactive) and 35.5% (inactive) | 92.1% and 74.5% | -0.8% (inactive) | -0.1 | 2.8% (inactive) | -12.2% (inactive) | 4.7% (inactive) | 6.6% (inactive) | 4.6% (inactive) | 40.9% (inactive) | 38.9% (inactive) | 2.64% (inactive) | -5% (inactive) | 0.9 (inactive)
NCCS | 22.7% (inactive) and 38.2% (inactive) | 94.3% and 106% | 0.2% (inactive) | 3.8 | 2.9% (inactive) | -8.4% (inactive) | -3.5% (inactive) | -3.8% (inactive) | 2.53% (inactive) | -332% (inactive) | -14.1% (inactive) | -14% (inactive) | -2% (inactive) | 1 (inactive)
COC(=O)[C@@H]1[C@H]2C[C@H]3c4[nH]c5ccccc5c4CCN3C[C@@H]2CC[C@@H]1O | 80.6% (inactive) and 73.2% (inactive) and 41.3% (inactive) | 101% and 81.3% and 96.5% | 1% (inactive) | 0.4 | 1.1% (inactive) | -73.5% (inactive) | 10.7% (inactive) | -0.7% (inactive) | 13.8% (inactive) | 18.3% (inactive) | -9.4% (inactive) | 2.13% (inactive) | 0% (inactive) | 1.1 (inactive)
